Several values for one entry are separate records, joined by “and”; a condition that tells them apart may be missing. Equal values may be shown once. Records with an inconclusive call do not appear. Activity calls are given as the source filed them. The call rests on the fitted dose curve; in most records, active means well fitted activation curve with a large enough effect; inconclusive means small, poorly fitted or top-dose-only effect; inactive means no such curve, though single readings can be large or run the other way.

A short description of the assay: Extended Characterization of HPGD Inhibitors: PGE2 Assay in LNCaP Cells. The following applies: PGE2 HTRF level, 16 h; series mostly up to 100 µM. The text has this: The central role of HPGD is to inactivate prostaglandins such as prostaglandin E2 (PGE2) or prostaglandin D2 (PGD2). These prostaglandins are involved in a number of processes, including inflammation, differentiation, and cellular signaling, which makes HPGD an important target for pharmacological intervention. A number of prostaglandins of particular biological interest have been identified as substrates of HPGD. […] Over-production of PGE2 has been reported to promote tumor-associated neovascularization, cell proliferation, and tumor growth. […] In this orthogonal assay, we set out to measure if compounds were able to increase PGE2 production NIH Chemical Genomics Center [NCGC] NIH Molecular Libraries Probe Centers Network [MLPCN] MLPCN Grant: MH084681 Assay Submitter (PI): Structural Genomics Consortium
A549 cells, LNCaP cells or media were dispensed in 384-well plates (ProxiPlate-384 Plus, PerkinElmer, Shelton, CT) at 5,000 cells/9.9 uL/well using a CappAero384 multichannel pipette (Odense, Denmark). Separately on the plate, 10 uL of PGE2 calibration standards at a starting assay concentration of 5,000 pg/mL (1:2 dilution, 12-points, n = 1, prepared in media, Cisbio, Bedford, MA) were dispensed. Compounds (100 nL, final concentration range from 41.9 nM to 100 uM) were transferred using an ATS Acoustic Liquid Dispenser (EDC Biosystems, Fremont, CA). After being mixed using an automated liquid handler (CyBio, Jena, Germany), samples were incubated (37 deg C, 5% CO2, under a humidified atmosphere) for 16 hours. PGE2 labeled conjugates were added to each well, first 5 uL of PGE2-d2, followed by 5 uL of anti-PGE2-cryptate, centrifuged (1,500 rpm, 15 sec) and incubated (RT, protected from light) for 5 hours. Time-resolved fluorescence intensity (320 nm excitation, 615 and 665 nm emission) was measured using an Envision plate reader (PerkinElmer). Data was expressed as the ratio of 665 nm/615 nm emissions. Concentration (pg/mL) of samples were calculated from a 4-parameter logistic calibration curves of the PGE2 standards.
For orientation: In TR-FRET formats the signal depends on donor and acceptor labels being close together.
For `Brc1cnc2nc(SCc3ccncc3)[nH]c2c1`, the Potency is 4.43 µM (active).

As to `Clc1ccc(CSc2nc3ncc(Br)cc3[nH]2)cc1`, the Potency is 14 µM (active). With `CCCCn1cnc2cc(C(=O)N3CCCCC3)ccc21` the figure was 4.43 µM (active). With `Cc1ccccc1CSc1nc2ncc(Br)cc2[nH]1` the figure was 22.2 µM (active); with `Cc1cc(-c2nnc3n2CCCC3)c(C)n1-c1ccccc1`, 7.03 µM (active); with `Cc1ccc(-n2cnc3cc(C(=O)N4CCCCC4)ccc32)cc1`, 0.443 µM (active). With `c1ccc(-n2cc(-c3nnc4n3CCCCC4)cn2)cc1` the entry was “inactive”; with `Cc1cc(-c2nnc3n2CCCCC3)c(C)n1-c1ccc(C(F)(F)F)cc1`, 3.52 µM (active). On to `CCOC(=O)c1ccc(-n2cnc3cc(C(=O)N4CCCCC4)ccc32)cc1`, for which the Potency entry was “inactive”.

Regarding `Cc1cc(-c2nnc3n2CCCCC3)c(C)n1-c1ccc([N+](=O)[O-])cc1`, the Potency is 2.22 µM (active). With `Cc1cccc(-n2cnc3cc(C(=O)N4CCCC4)ccc32)c1` the figure was 55.8 µM (active). With `FC(F)(F)c1ccc(-c2nc(-c3nnc4n3CCCCC4)c(C(F)(F)F)o2)cc1` the entry was “inactive”; with `O=C(c1ccc2c(c1)ncn2-c1ccccc1)N1CCCCC1`, 0.28 µM (active); with `Clc1ccc(CSc2nc3ncc(Br)cc3[nH]2)cc1Cl`, 22.2 µM (active).

Consider `Cc1cccc(-n2cnc3cc(C(=O)N4CCCC(C(F)(F)F)C4)ccc32)c1` (stereo not given), for which the Potency is 1.76 µM (active). The result for `Fc1ccc(CSc2nc3ncc(Br)cc3[nH]2)cc1` reads 35.2 µM (active); that for `Cc1cc(-c2nnc3n2CCCCC3)c(C)n1-c1cccc2ccccc12`, 884 nM (active) and 1.76 µM (active); that for `CC(C)(C)c1ccc(-n2cnc3cc(C(=O)N4CCCCC4)ccc32)cc1`, 4.43 µM (active). With `N#Cc1cccc(CSc2nc3ncc(Br)cc3[nH]2)c1` the figure was 35.2 µM (active); with `CCOC(=O)c1ccc(-n2c(C)cc(-c3nnc4n3CCCCC4)c2C)cc1`, 14 µM (active). With `N#Cc1ccccc1CNc1nc2ncc(Br)cc2[nH]1` the entry was “inactive”; with `Cc1cc(-c2nnc3n2CCCCC3)c(C)n1-c1cccc(Cl)c1`, 0.558 µM (active); with `COc1ccc(-n2cnc3cc(C(=O)N4CCCCC4)ccc32)cc1`, 0.884 µM (active). On to `CC(C)(C)n1cnc2cc(C(=O)N3CCCCC3)ccc21`, for which the Potency is 0.884 µM (active).

On to `O=C(c1ccc2c(c1)ncn2-c1cccc(Cl)c1)N1CCCCC1`, for which the Potency was 0.222 µM (active).

With `Cc1cccc(-n2cnc3cc(C(=O)N4CCC(Cc5ccccc5)CC4)ccc32)c1`, the Potency result was “inactive”. The result for `N#Cc1ccccc1CSc1nc2ncc(Br)cc2[nH]1` reads 35.2 µM (active); that for `Cc1cccc(-n2cnc3cc(C(=O)N4CCC(C#N)CC4)ccc32)c1`, “inactive”; that for `O=[N+]([O-])c1ccccc1CSc1nc2ncc(Br)cc2[nH]1`, 0.352 µM (active). Take `COc1ccccc1-n1cnc2cc(C(=O)N3CCCCC3)ccc21`: the Potency is 1.76 µM (active). The result for `Brc1cnc2nc(SCc3ccccn3)[nH]c2c1` reads 11.1 µM (active); that for `O=C(c1ccc2c(c1)ncn2-c1cccc(C(F)(F)F)c1)N1CCCCC1`, 2.8 µM (active); that for `Cc1cc(-c2nnc3n2CCCCC3)c(C)n1-c1ccc(Br)cc1`, 2.8 µM (active). The result for `O=C(c1ccc2c(c1)ncn2-c1ccc(Cl)cc1)N1CCCCC1` reads 0.884 µM (active). With `O=[N+]([O-])c1cccc(CSc2nc3ncc(Br)cc3[nH]2)c1` the entry was “inactive”; with `COc1ccc(CSc2nc3ncc(Br)cc3[nH]2)cc1F`, 22.2 µM (active); with `Cc1ccc(-n2c(C)cc(-c3nnc4n3CCCCC4)c2C)cc1`, 0.702 µM (active). `Cc1cccc(-n2cnc3cc(C(=O)N4CCC(c5ccccc5)CC4)ccc32)c1`: the Potency result was “inactive”.

Regarding `O=[N+]([O-])c1ccc(CSc2nc3ncc(Br)cc3[nH]2)cc1`, the Potency is 2.22 µM (active). The result for `Cc1cc(-c2nnc3n2CCCCC3)c(C)n1-c1ccc(F)cc1` reads 3.52 µM (active).

The record behind these values is PubChem BioAssay AID743172 (National Center for Advancing Translational Sciences (NCATS), 2013).
